The results in this text go back to ChEMBL document CHEMBL4513216, “Probing the Open Global Health Chemical Diversity Library for Multistage-Active Starting Points for Next-Generation Antimalarials” (ACS Infect Dis, 2020).

Out of some 68,000 compounds screened, about 2,700 (4%) showed an effect of 50% or more. The sample holds strong results, similar compounds and a random draw of the others, so the mix is not that of the screen.

The test system of this experiment is Plasmodium berghei. Briefly: Screen against P. berghei liver stage (PbLuc), transformed with Luciferase, at 2uM. It counts as functional, HepG2. The note with it: tested at 2 uM.
For the compound `COc1ccccc1CCN1CCCC(CN(C)Cc2cc(C)n[nH]2)C1` (stereo unspecified), the INHIBITION was determined as -24.74%.

Regarding `O=C(C1CCOCC1)N1CCc2ncc(CN3CCCC3)n2CC1`, the INHIBITION was determined as -9.48%. For the compound `O=C(NCCN1CCOCC1)c1ccc(-c2ccc(F)cc2)nc1O`, the INHIBITION is listed as 58.75%. For `CCN(CC)[C@@H]1CN(S(=O)(=O)c2cn(C)cn2)[C@@H]2CCCO[C@H]12` the value was 20.21%; for `CCCC(=O)N1CCC(C(=O)NCCN2CCC(C)CC2)CC1`, 20.43%. As for `Cn1ccnc1CN1CCC2(CC1)CC(Oc1cccnc1)C2`, the INHIBITION worked out at 24.83%.

Turning to `Cc1ccc(-c2n[nH]cc2CNCCn2cccn2)o1`, the INHIBITION was 7.85%. In the case of `CN(C)CC(c1ccccc1)N(C)C(=O)c1cccc(NCC(=O)O)c1` (stereo unspecified) it was 8.26%; in that of `Cc1nc2ccc(C(=O)N3CCN(CCO)[C@@H]4CS(=O)(=O)C[C@@H]43)cc2o1`, -85.34%; in that of `CNC(=O)Cc1ccc(NC(=O)NCC(C)c2ncc(C)s2)cc1` (stereo unspecified), 50.59%.

On to `CCc1nc(CNC(C)c2cccc(N3CCCC3=O)c2)cs1` (stereo unspecified), for which the INHIBITION worked out at 0.45%. In the case of `Cc1nc(C)n(CC(=O)N2CCc3ncc(Cl)cc3C2)n1` it was 44.9%. In the case of `Cn1ccnc1C(=O)N1CCOC(Cc2ccc(Cl)cc2)C1` (stereo unspecified) it was 43.23%. As for `CN1CCCCCC1C(=O)NCCCn1ncc2ccccc21` (stereo unspecified), the INHIBITION turned out to be 54.78%. With `O=C(Nc1ccc(-c2csnn2)cc1)N1CCC(N2CCCC2)C1` (stereo unspecified), the INHIBITION was found to be -55.13%.

In the case of `Cc1cnn(CC2CCCCN2C(=O)c2ccccc2-n2cccn2)c1` (stereo unspecified), the INHIBITION is listed as 37.68%. For `Cc1ccc(CN2C[C@@H]3C[C@H](C(=O)NCC4CC4)N(C)[C@@H]3C2)o1` the value was 21.06%; for `CSc1ncccc1C(=O)Nc1ccc(Cn2ccccc2=O)cc1`, 52.45%.

On to `CC(=O)c1cccc(NC(=O)Cn2nc(-c3cccs3)oc2=O)c1`, for which the INHIBITION came out at 51.94%.

In the case of `Cc1nsc(C(=O)NCCc2ccc(S(N)(=O)=O)cc2)n1`, the INHIBITION amounted to -43.28%. As to `O=C(c1cc(Cl)c[nH]1)N1CCN(CCc2ccccn2)CC1`, the INHIBITION is listed as -5.61%.

On to `O=S(=O)(Cc1ccccc1Cl)NCCCN1CCCC1`, for which the INHIBITION is recorded as 49.88%.

Regarding `CS(=O)(=O)N1C[C@H]2CC[C@@H](C1)N(Cc1ccc3nsnc3c1)C2`, the INHIBITION is reported as 6.3%.

Regarding `O=S(=O)(NCC1(O)CCCC1)c1ccccc1Br`, the INHIBITION was 32.07%. In the case of `Fc1ccc(CN2CCCC(c3nccnc3-n3ccnc3)C2)cc1` (stereo unspecified), the INHIBITION stood at 50.74%. In the case of `CSc1ccc(NCC(=O)NC(=O)NCC(F)(F)F)cc1F` it was 18.63%. Consider `CC(C)N1[C@@H](C(=O)NCC2CC2)C[C@@H]2CN(Cc3ccco3)C[C@@H]21`, for which the INHIBITION turned out to be 28.2%. As to `Cc1ccc(NC(=O)[C@H]2C[C@H](C(=O)O)CN(CC3CC3)C2)cn1`, the INHIBITION worked out at 38.15%. In the case of `CC1CCN(C(=O)c2cc(NC(=O)c3ccccc3)n(C)n2)CC1` it was -57.06%. In the case of `Cc1cc(CNc2ccnn2C)ccc1-n1cncn1`, the INHIBITION is recorded as 14.93%. In the case of `Cc1nnc(CN2CCCC2c2ccc(Cl)c(Cl)c2)o1` (stereo unspecified) it was -107.58%. In the case of `Cc1[nH]n(C)c2nc(=O)cc(C(F)(F)C(F)(F)F)c1-2` it was -69.92%. In the case of `COc1cccc(C(=O)N2CCN(C(=O)CCn3ccnc3)CC2)c1` it was -14.71%.

Regarding `Cc1cc(=O)[nH]c(=O)n1COCCOCc1ccccc1`, the INHIBITION was 30.48%. For `CCn1ncc2c1CCCC2NCc1cc(Cl)c(OC)c(OC)c1` (stereo unspecified) the value was 11.18%. In the case of `CCC(C)NC(=O)c1cc(S(=O)(=O)N(C)C)c(C)s1` (stereo unspecified) it was 25.9%; in that of `Cn1c(C2CCCN2C(=O)CN2CSCC2=O)nc2ccccc21` (stereo unspecified), -73.81%; in that of `N#CCCN(Cc1cccnc1)C(=O)c1ccc(OCC2CC2)cc1`, 56.89%.

Consider `Fc1ccc2c(c1)C1(CCNCC1)CC2NC1CC1` (stereo unspecified), for which the INHIBITION is on record as 21.32%.

Consider `CN1CCc2[nH]cnc2C12CCN(C(=O)CCc1cccs1)CC2`, for which the INHIBITION was 46.51%. In the case of `CCc1nnc2n1CCN(Cc1csc(-c3ccc(C)o3)n1)C2` it was 58.49%; in that of `CN1CCNC(=O)C12CCN(Cc1ccco1)CC2`, 27.42%. In the case of `CN(C)c1cc(C2CCCN(S(=O)(=O)c3cn(C)cn3)C2)ccn1` (stereo unspecified) it was 36.15%; in that of `O=C(NCC1CC1)C1CN(C(=O)c2ccncc2)CC12CCOCC2` (stereo unspecified), -12.21%.

Take `O=C1NCC2(CCCN(C(=O)c3ccc4c(c3)CCCO4)CC2)O1` (stereo unspecified): the INHIBITION is 26.74%. For `Cc1csc(C(=O)N2CC(S(=O)(=O)C3CCCCC3)C2)c1` the value was -15.37%.

For the compound `CS(=O)(=O)N[C@@H]1CCN(Cc2cccnc2)[C@H]1Cc1ccccc1`, the INHIBITION is listed as 7.26%.

For the compound `CCCS(=O)(=O)N1CC(=O)N(Cc2cccc(OC)c2OC)CC(O)C1` (stereo unspecified), the INHIBITION is listed as -13.32%.

Regarding `COc1ccc(C)c2c1N(C(=O)c1ccc3nnc(C)n3c1)CCC2`, the INHIBITION is listed as 61.06%. For `c1ccc(OC2CCCC2)c(CNC2CCc3ncnn3C2)c1` (stereo unspecified) the value was -12.48%.

Take `Cc1cnc(C(=O)N2CCC3(CC2)CC(c2ccccc2)C(=O)N3)cn1` (stereo unspecified): the INHIBITION is recorded as -6.21%. In the case of `CCn1cc(CN2CCCN(C(=O)C3=NN(C)C(=O)CC3)CC2)cn1` it was 59.73%.

Turning to `Cn1cc(CN2CCCC3(CCN(C(=O)c4cnccn4)C3)C2)cn1` (stereo unspecified), the INHIBITION was -9.96%. For `COc1ccc(C(O)CN2CC(n3nc(C)cc3C)C2)cc1` (stereo unspecified) the value was -1.02%; for `COc1ccc(C[C@H]2CN(C3CCOCC3)CC[C@@H]2OCC2CC2)cc1`, 21.06%. In the case of `COc1ccc(CC(=O)NCC(O)c2sccc2C)cc1OC` (stereo unspecified) it was 55.52%.

Take `Cc1csc(N2CCN(C(=O)NCCNc3ncccn3)CC2)n1`: the INHIBITION is listed as -10.6%. For the compound `C=Cc1ccc(C(=O)NC2CCCc3nc(N(C)C)ncc32)cc1` (stereo unspecified), the INHIBITION worked out at 34.61%. In the case of `O=C(NC1CC1)c1cc(NC(=O)N2CCSCC2)ccc1Cl` it was 31.51%; in that of `Cc1cnc(C2(C)CCN(Cc3csc(C)n3)CC2)s1`, 19.47%.

As to `O=C(c1cnc(O)cc1O)N1CCCC(CCc2ccccc2F)C1` (stereo unspecified), the INHIBITION stood at 29.41%.

In the case of `CCC(C)Oc1ccc(CNCCc2c[nH]cn2)cc1Cl` (stereo unspecified), the INHIBITION is reported as 12.15%. In the case of `Cc1cc(CN(C)C2CCCN(Cc3noc(C)n3)C2)no1` (stereo unspecified) it was 80.46%; in that of `Cc1nc(C(=O)N2CC[C@@]3(C[C@H](NS(C)(=O)=O)CCO3)C2)cs1`, 60.79%. As for `c1cn(-c2ccc(CN3CCOC(Cn4cncn4)C3)cc2)cn1` (stereo unspecified), the INHIBITION is 40.88%.

As for `Cc1ccc2c(c1)C1(CCNCC1)CN2C(=O)CN(C)C`, the INHIBITION turned out to be 15.58%.
